From paper PMC5540273 (PLoS ONE, 2017)

The compounds below were run on T1, p38-beta. Settings: concentration: 1 μM, replicates: in singlicate; n = 1.
T1 construct: gene MAPK11
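Note: KINOMEscan kinase panel screen.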

SMILES	%Inh [%]
Nc1ncnc2[nH]c(-c3ccccc3)nc12 [AH5015]	0
Cc1cc(-c2ccc3c(c2)CC[C@@H](N[C@@H](C)c2ccccc2)C3)cnc1N.Cl [GW412617]	0
Cc1ccc(-c2cc(-c3c[nH]nc3-c3ccccn3)ccn2)cc1 [GW684088]	0
O=C(Nc1n[nH]c2cc(-c3cccc(F)c3F)ccc12)C1CC1 [SB-733894]	2
O=C(Nc1ccc2c(c1)OCO2)NC1CCN(c2ccnc(Nc3ccc(F)cc3)n2)C1 (stereo not drawn) [GSK1379724]	0
O=c1cc(N2CCOCC2)nc2n(Cc3cccc(Cl)c3Cl)ccn12 [GSK2286295]	0
COc1cccc(NC(=O)NC2CCN(c3ccnc(Nc4ccc(F)cc4)n3)C2)c1 (stereo not drawn) [GSK1379721]	0
CSc1nn2c(=O)cc(N3CCOCC3)nc2n1Cc1cccc(C(F)(F)F)c1C [GSK2363608]	0
CN(C)CCN(C)C(=O)c1cc(-c2ccncc2)c(-c2ccc(Cl)c(O)c2)o1.Cl.Cl [SB-710397]	0
CC(C)(C)c1ccc(C(=O)Nc2cn3cc(Cl)ccc3n2)cc1	0
COc1cc2nccc(Nc3ccc(NC(=O)c4ccc(C)cc4)c(O)c3)c2cc1OC.Cl [GW440132]	0
O=C1NC(=O)C(N2CCc3ccccc32)=C1c1ccccc1Cl [SB-373598]	35
COc1cc2ncn(-c3cc(OCC4CCCO4)c(C(N)=O)s3)c2cc1OC (stereo not drawn) [GSK204607]	0
COc1cc(Nc2nccc(N3CCC(NC(=O)Nc4cc(C)ccc4C)C3)n2)cc(OC)c1OC (stereo not drawn) [GSK1379762]	0
Cl.NC(=O)c1cccc(Nc2nccc(Nc3ccc(Oc4cccc(Cl)c4)c(Cl)c3)n2)c1 [GW659008]	0
COc1ccccc1CNC(=O)c1cc(C(=O)c2ccccc2C)c[nH]1 [GSK364507]	0
COc1cc2ncnc(Nc3ccc4nc(-c5ccccc5)[nH]c4c3)c2cc1OC.Cl [GW282450]	0
NC(=O)c1nnc2ccccc2c1N	0

SMILES	%Inh [%]
CN1C(=O)C(Nc2ccc(Cl)c(C(=O)O)c2)=C(c2ccc(Cl)cc2)C1=O [SB-404290]	2
Cc1cccc(-c2cc(Nc3ccncc3)c3ccccc3n2)n1 [GSK223675]	0
Cc1ccc(NC(=O)Nc2cc(C(C)(C)C)nn2-c2ccccc2)cc1 [GSK1014915]	87
Cn1ccc2ncnc(Oc3ccc(Nc4nc5ccccc5[nH]4)cc3)c21	0
CCn1c(-c2cccnc2O)nc2cnccc21 [SB-736715]	0
COc1ccc(C2=C(Nc3cccc(C(=O)O)c3)C(=O)NC2=O)cc1 [SB-390765]	6
Fc1cc(Cl)ccc1Nc1ccnc2cc(I)ccc12 [GW551191]	0
CS(=O)(=O)c1ccc(-c2c(-c3ncn[nH]3)sc(N3CCOCC3)c2C#N)cc1	11
Cn1ccc2ncnc(Oc3ccc(NC(=O)Nc4ccccc4)cc3)c21	0
Cc1cccc(-c2nc(Nc3ccc4[nH]ncc4c3)c3ccccc3n2)n1 [GW857175]	32
CC1=C(C(=O)Nc2cc3cn[nH]c3cc2F)C(c2ccc(C(F)(F)F)cc2)CC(=O)N1 (stereo not drawn) [GSK429286]	0
Cc1cccc(-c2nc(C)cc(Nc3ccncc3)n2)n1 [GSK257997]	0
Fc1cccc(COc2nnc(-c3ccc4c(c3)CCO4)o2)c1	0
COc1ccc(CNC(=O)NC2CCN(c3ccnc(Nc4cc(OC)c(OC)c(OC)c4)n3)C2)cc1 (stereo not drawn) [GSK1379748]	0
O=C(Nc1n[nH]c2nc(-c3nccs3)c(Br)cc12)C1CCCC1 [SB-742609]	0
Cc1csc(-c2nc(Nc3ccncc3)c3ccccc3n2)n1 [GW869640]	12
O=C(Nc1n[nH]c2nc(-c3nccs3)c(Br)cc12)C1CC1 [SB-742251]	0

These compounds were tested on p38-delta. Settings: concentration: 1 μM, replicates: in singlicate; n = 1.

SMILES	%Inh [%]
Nc1ncnc2[nH]c(-c3ccccc3)nc12 [AH5015]	6
Cc1cc(-c2ccc3c(c2)CC[C@@H](N[C@@H](C)c2ccccc2)C3)cnc1N.Cl [GW412617]	25
Cc1ccc(-c2cc(-c3c[nH]nc3-c3ccccn3)ccn2)cc1 [GW684088]	25
O=C(Nc1n[nH]c2cc(-c3cccc(F)c3F)ccc12)C1CC1 [SB-733894]	0
O=C(Nc1ccc2c(c1)OCO2)NC1CCN(c2ccnc(Nc3ccc(F)cc3)n2)C1 (stereo not drawn) [GSK1379724]	37
O=c1cc(N2CCOCC2)nc2n(Cc3cccc(Cl)c3Cl)ccn12 [GSK2286295]	40
COc1cccc(NC(=O)NC2CCN(c3ccnc(Nc4ccc(F)cc4)n3)C2)c1 (stereo not drawn) [GSK1379721]	35
CN(C)CCN(C)C(=O)c1cc(-c2ccncc2)c(-c2ccc(Cl)c(O)c2)o1.Cl.Cl [SB-710397]	51
CC(C)(C)c1ccc(C(=O)Nc2cn3cc(Cl)ccc3n2)cc1	39
COc1cc2nccc(Nc3ccc(NC(=O)c4ccc(C)cc4)c(O)c3)c2cc1OC.Cl [GW440132]	23
O=C1NC(=O)C(N2CCc3ccccc32)=C1c1ccccc1Cl [SB-373598]	6
COc1cc2ncn(-c3cc(OCC4CCCO4)c(C(N)=O)s3)c2cc1OC (stereo not drawn) [GSK204607]	37
COc1cc(Nc2nccc(N3CCC(NC(=O)Nc4cc(C)ccc4C)C3)n2)cc(OC)c1OC (stereo not drawn) [GSK1379762]	32
Cl.NC(=O)c1cccc(Nc2nccc(Nc3ccc(Oc4cccc(Cl)c4)c(Cl)c3)n2)c1 [GW659008]	38
COc1ccccc1CNC(=O)c1cc(C(=O)c2ccccc2C)c[nH]1 [GSK364507]	39
COc1cc2ncnc(Nc3ccc4nc(-c5ccccc5)[nH]c4c3)c2cc1OC.Cl [GW282450]	36
NC(=O)c1nnc2ccccc2c1N	0

SMILES	%Inh [%]
CN1C(=O)C(Nc2ccc(Cl)c(C(=O)O)c2)=C(c2ccc(Cl)cc2)C1=O [SB-404290]	0
Cc1cccc(-c2cc(Nc3ccncc3)c3ccccc3n2)n1 [GSK223675]	42
Cc1ccc(NC(=O)Nc2cc(C(C)(C)C)nn2-c2ccccc2)cc1 [GSK1014915]	54
Cn1ccc2ncnc(Oc3ccc(Nc4nc5ccccc5[nH]4)cc3)c21	16
CCn1c(-c2cccnc2O)nc2cnccc21 [SB-736715]	8
COc1ccc(C2=C(Nc3cccc(C(=O)O)c3)C(=O)NC2=O)cc1 [SB-390765]	2
Fc1cc(Cl)ccc1Nc1ccnc2cc(I)ccc12 [GW551191]	41
CS(=O)(=O)c1ccc(-c2c(-c3ncn[nH]3)sc(N3CCOCC3)c2C#N)cc1	34
Cn1ccc2ncnc(Oc3ccc(NC(=O)Nc4ccccc4)cc3)c21	6
Cc1cccc(-c2nc(Nc3ccc4[nH]ncc4c3)c3ccccc3n2)n1 [GW857175]	0
CC1=C(C(=O)Nc2cc3cn[nH]c3cc2F)C(c2ccc(C(F)(F)F)cc2)CC(=O)N1 (stereo not drawn) [GSK429286]	21
Cc1cccc(-c2nc(C)cc(Nc3ccncc3)n2)n1 [GSK257997]	51
Fc1cccc(COc2nnc(-c3ccc4c(c3)CCO4)o2)c1	4
COc1ccc(CNC(=O)NC2CCN(c3ccnc(Nc4cc(OC)c(OC)c(OC)c4)n3)C2)cc1 (stereo not drawn) [GSK1379748]	26
O=C(Nc1n[nH]c2nc(-c3nccs3)c(Br)cc12)C1CCCC1 [SB-742609]	47
Cc1csc(-c2nc(Nc3ccncc3)c3ccccc3n2)n1 [GW869640]	0
O=C(Nc1n[nH]c2nc(-c3nccs3)c(Br)cc12)C1CC1 [SB-742251]	20
